Compound activity deposited in PubChem by The Scripps Research Institute Molecular Screening Center.
An excerpt weighted towards active compounds, which were near 2.2% of everything screened.
sPLA2-III inh – human group III sPLA2 inhibitors, primary screen, biochemical, QFRET, BODIPY PC-A2 liposome substrate; 0.56% of 370,000 active; Group 3 secretory phospholipase A2 (Homo sapiens), Q9NZ20; inhibition, % at 12.2 µM; QFRET BODIPY PC-A2 liposome hydrolysis, fluorescence; AID 743126, 2013;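 active means inhibition above mean plus 3 SD of compounds lying within the high and low control bounds, cut at about 19% in these data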
MOR-DOR inv ag – inverse agonists of MOR-DOR heterodimerization, primary screen, cell-based, luminescence; inhibition, % at 9.3 µM; 0.21% of 340,000 active; cell-based MOR-DOR heterodimer luminescence, inverse agonism; in the data active means inhibition above about 22%, passing the limit was not always enough
m5-HT2A agonist – mouse Htr2a agonists via beta-arrestin recruitment, primary screen, cell-based, luminescence | CHO-K1 mHTR2A beta-arrestin complementation; percent of 30 µM serotonin response | activation, % at 7.6 µM | 0.66% of 360,000 active;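 active means activation above a run cutoff, the mean activation of all tested compounds plus 3 SD, cut at about 14% in these data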
Target sequence (P35363 whole entry, looked up): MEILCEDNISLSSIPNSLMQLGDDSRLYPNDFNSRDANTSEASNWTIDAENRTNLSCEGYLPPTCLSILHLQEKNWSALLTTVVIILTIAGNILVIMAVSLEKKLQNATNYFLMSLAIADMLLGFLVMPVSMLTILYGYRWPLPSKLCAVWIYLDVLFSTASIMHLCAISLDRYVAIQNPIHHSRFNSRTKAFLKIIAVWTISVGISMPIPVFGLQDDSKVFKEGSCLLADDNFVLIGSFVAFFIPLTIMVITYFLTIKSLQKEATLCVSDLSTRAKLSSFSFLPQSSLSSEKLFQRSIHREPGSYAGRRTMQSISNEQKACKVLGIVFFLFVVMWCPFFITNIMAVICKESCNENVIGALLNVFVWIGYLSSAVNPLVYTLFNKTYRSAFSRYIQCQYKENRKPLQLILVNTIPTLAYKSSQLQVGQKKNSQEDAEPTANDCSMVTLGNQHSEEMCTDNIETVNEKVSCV
MOR-DOR ag-1 – agonists of OPRM1-OPRD1 heterodimerization, primary screen, cell-based, luminescence. Mu-type opioid receptor (Homo sapiens) + Delta-type opioid receptor (Homo sapiens), …. cells. activation, % at 9.3 µM. 0.3% of 340,000 active. AID 504326, 2011
HTR5A inv ctr – HTR5A inverse agonists in luminescence cell assay, primary screen, counter-screen for OPRM1-OPRD1 heterodimer inverse agonist project, full-deck HTS | HTR5A cell line, inverse agonism | inhibition, % at 9.3 µM | 0.083% of 340,000 active | 5-hydroxytryptamine receptor 5A (Homo sapiens), P47898 | AID 504634, 2011; in the data active means inhibition mostly above about 23%, no sharp cut-off; inactive means mostly below about 18%
HTR5A ag – HTR5A agonists in luminescence cell assay, primary screen, counter-screen for OPRM1-OPRD1 heterodimer agonist project, full-deck HTS. activation, % at 9.3 µM. AID 504692, 2011. 5-hydroxytryptamine receptor 5A (Homo sapiens), P47898. 0.61% of 340,000 active. cell-based; in the data active means activation mostly above about 9.5%, no sharp cut-off; inactive means mostly below about 7.6%
MOR-DOR ag-2 – OPRM1-OPRD1 heterodimerization promoters, counter-screen for HTR5A agonist project, cell-based, luminescence; shares compounds with HTR5A ag; U2OS counter-screen cells, complementation luminescence, 3 h; activation, % at 9.3 µM; 13% of 800 active
HTR5A ag conf – HTR5A agonists, retest of hits, confirmation, cell-based, luminescence; shares compounds with HTR5A ag; HTR5A agonist cell assay; activation, % at 9.3 µM; 17% of 800 active; AID 504915, 2011; in the data active means activation above about 17%
Of the large screens only hits and unclear results are named; the others gave an inactive call (follow-up assays come after a bar, where shown). Unless noted, no stated cut-off is given here; in the data, active means activation above about 18%; inactive means the rest.

O=C(Nc1ccc([N+](=O)[O-])cc1)c1ccccc1F	none
COc1ccc(NC(=O)COc2cccc3c2OC(C)(C)C3)cc1OC	HTR5A ag 26 | MOR-DOR ag-2 inactive | HTR5A ag conf 29
C=CCN=C1NC(c2ccccc2C(F)(F)F)C(C(=O)OC)=C(C)N1Cc1ccc(C(F)(F)F)cc1 (stereo unspecified)	none (no result: MOR-DOR inv ag, m5-HT2A agonist, MOR-DOR ag-1, HTR5A inv ctr, HTR5A ag)
Cc1cc(N2CCN(C(=O)/C=C/C(=O)O)CC2)c2ccccc2n1	HTR5A ag 15 | MOR-DOR ag-2 inactive | HTR5A ag conf inactive
COc1cc(CNCCc2ccccc2)cc(Br)c1OCC(=O)Nc1ccccc1C	HTR5A ag 18 | MOR-DOR ag-2 inactive | HTR5A ag conf inactive
CCC(=O)N1CCc2cc(Br)c(S(=O)(=O)NCc3ccccc3OC)cc21	none (no result: MOR-DOR inv ag, m5-HT2A agonist, MOR-DOR ag-1, HTR5A inv ctr, HTR5A ag)
NCCCCc1ccc2ccc3cccc4ccc1c2c34	HTR5A ag 16 | MOR-DOR ag-2 inactive | HTR5A ag conf inactive
COc1cc(NC(=O)c2ccc3c(SCC(=O)O)c4c(nc3c2)CCC4)cc(OC)c1OC	none
Cn1c(N/N=C2\CCCc3ccccc32)nc2c1c(=O)n(Cc1ccc(F)cc1)c(=O)n2C	HTR5A ag 15 | MOR-DOR ag-2 inactive | HTR5A ag conf inactive
CCCNC(=O)c1ccccc1NC(=O)COc1cccc2c1OC(C)(C)C2	HTR5A ag 27 | MOR-DOR ag-2 inactive | HTR5A ag conf inactive
CC1Cc2ccccc2N1C(=O)COC(=O)c1c2c(nc3ccccc13)CCCCC2 (stereo unspecified)	HTR5A ag 22 | MOR-DOR ag-2 inactive | HTR5A ag conf inactive
O=C(COC(=O)c1ccccc1O)NC12CC3CC(CC(C3)C1)C2	none
Cc1cnc(C(=O)OCC(=O)N2c3ccccc3CC2C)cn1 (stereo unspecified)	none
O=C(OCc1cn(Cc2ccc(F)cc2)nn1)N1CCOCC1	none (no result: MOR-DOR inv ag, m5-HT2A agonist, MOR-DOR ag-1, HTR5A inv ctr, HTR5A ag)
C=C1C(=O)OC2CC1C(O)CC(C)=CCCC(C)=CC(O)CC2C (stereo unspecified)	HTR5A ag 18 | MOR-DOR ag-2 inactive | HTR5A ag conf inactive
Cc1ccc(-c2nc(NC(=O)c3nn(C)cc3[N+](=O)[O-])sc2C)cc1	none
Cn1cccc1CC(=O)N/N=C/c1ccc(Cl)cc1	none
Cc1ccc(-n2c(O)c(C=NC3CCS(=O)(=O)C3)c3ccccc3c2=O)cc1C (stereo unspecified)	HTR5A ag 15 | MOR-DOR ag-2 inactive | HTR5A ag conf inactive
Cc1ccc(NC(=O)CCCCCN2C(=O)c3ccccc3C2=O)nc1	none
Cc1cccc(OCCN2C(=O)C(=O)c3cccc(C)c32)c1	none
CC(=O)N1CCN(c2nc(-c3ccco3)c3c(c2C#N)CC(C)(C)SC3)CC1	none
Cc1cccc(S(=O)(=O)NCCc2cn3ccccc3n2)c1	none
COc1ccc(S(=O)(=O)NC(C(=O)OCC(=O)Nc2ccc(N3CCOCC3)cc2)C(C)C)cc1 (stereo unspecified)	HTR5A ag 16 | MOR-DOR ag-2 inactive | HTR5A ag conf inactive
CN1CCN(Cc2nc3ccccc3c(=O)n2Cc2nc(-c3cccc([N+](=O)[O-])c3)cs2)CC1	none (no result: MOR-DOR inv ag, MOR-DOR ag-1, HTR5A inv ctr, HTR5A ag)
O=C(CSc1nc2ccccc2c(=O)[nH]1)c1ccc(O)cc1O	HTR5A ag 16 | MOR-DOR ag-2 inactive | HTR5A ag conf inactive
CCn1c(C)nc2cc(C(=O)NN=Cc3ccccc3OC(F)F)ccc21	HTR5A ag 18 | MOR-DOR ag-2 inactive | HTR5A ag conf inactive
